24 molecules from PubChem BioAssay (Tox21) can be followed below.

A number with no mark means an inactive call. Records with an inconclusive call do not appear. Active and inactive are the calls of the source. Unless noted, calls follow the shape of the dose curve; as a rule, active = well fitted curve in the direction sought with a large enough effect in the repeat runs; inconclusive = weak or mixed curves; inactive = no such curve, though single readings can be large; an effect the other way counts as inactive or inconclusive.

Test [1] can be described thus: qHTS assay to identify small molecule agonists of the hypoxia (HIF-1) signaling pathway - cell viability counter screen (AID 1224844; calls by dose curve; also: nearly all actives have a fitted effect of over 50% in size). The essentials:
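Same wells as the HIF-1 reporter screen; ME-180 cells carrying HRE-bla, 17 hr treatment at 37C; CellTiter-Glo luminescence read after 30 min at room temperature.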
For orientation: Quantitative high-throughput screening tests each substance at several concentrations.

Test [2] is described as follows: qHTS assay to identify small molecule agonists of H2AX (AID 1224845; active = well fitted activation curve with a large enough effect in the signal ratio in the repeat runs, not every such curve was filed as active; the % refers to the signal ratio). An outline of the steps:
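Wild-type CHO-K1 cells plated overnight, then exposed 3 hr at 37C to compounds at 15 concentrations (0.76% DMSO). Lysed, then HTRF anti-pH2AX(S139)-cryptate/anti-H2AX-d2 detection after 24 hr at room temperature; emissions 665 and 620 nm.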

Test [3] is described as follows: qHTS assay to identify small molecule agonists of the hypoxia (HIF-1) signaling pathway (AID 1224846; active = well fitted activation curve with a large enough effect in the signal ratio in the repeat runs, not every such curve was filed as active; the % refers to the signal ratio; also: potency is read from the fitted curve at half-maximal effect). The essentials: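 In ME-180 cells bearing an HRE-bla construct, 17 h treatment with DMSO-dissolved compounds at 37C was followed by CCF4-AM loading to quantify reporter induction.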
The nature of test [4]: qHTS assay to identify small molecule antagonists of the estrogen related receptor (ERR) signaling pathway from Tox21 library (AID 1224848). Also: nearly all actives have a fitted effect of over 50% in size. Also: potency is read from the fitted curve at half-maximal effect. The essentials: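 Tox21 10K compounds in DMSO tested for ERR pathway antagonism in NTP's ERR cell line; 18 h, 37 C exposure; ONE-Glo luminescence.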
Test [5] can be described thus: qHTS assay to identify small molecule agonists of the estrogen related receptor (ERR) signaling pathway from Tox21 library (AID 1224849; calls by dose curve; also: nearly all actives have a fitted effect of over 15% in size). The following applies: ERR reporter cell line, ONE-Glo luciferase, 18 h; at 92.4 µM (top of the series) unless noted. The essentials:
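Reporter cells (ERR, NTP source) treated with Tox21 10K compounds 18 h, 37 C. Readout: ONE-Glo luminescence, 30 min RT.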

The nature of test [6]: qHTS RealTime-Glo MT Cell Viability Assay in HepG2 cells - 40 hour (AID 1224870). Also: nearly all actives have a fitted effect of over 50% in size. Also: potency is read from the fitted curve at half-maximal effect. An outline of the steps: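 HepG2 cells mixed with RealTime-Glo MT reagents (NanoLuc plus cell-permeant prosubstrate) were seeded at 600 cells/well, incubated 5 h at 37 C/5% CO2, then pinned with compounds in DMSO; nonlytic luminescence tracked viability during 40 h treatment.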
Test [7] in a line: qHTS RealTime-Glo MT Cell Viability Assay in HepG2 cells - 24 hour (AID 1224867). Also: nearly all actives have a fitted effect of over 50% in size. An outline of the steps: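 HepG2 suspension premixed with RealTime-Glo reagents is plated at 600 cells per well and left 5 h at 37 C/5% CO2. Compounds in DMSO then go in, and bioluminescence reflecting viable cell number is recorded over 40 h.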
Test [8] can be described thus: qHTS RealTime-Glo MT Cell Viability Assay in HEK293 cells - 32 hour (AID 1224868). Also: nearly all actives have a fitted effect of over 50% in size. Also: potency is read from the fitted curve at half-maximal effect. As to activity change, negative = cytotoxic: top concentration of the series differs between compounds. The essentials: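 Reads taken at 0, 8, 16, 24, 32 and 40 h from the same wells. HEK293 cells (600/well) carried RealTime-Glo reagents from seeding, with compound added after a 5 h settle at 37 C.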
The nature of test [9]: A CellTox Green Cytotoxicity Assay to monitor cytotoxicity in HEK293 cells - 0 hour (AID 1224869). Also: nearly all actives have a fitted effect of over 50% in size. An outline of the steps:
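Homogeneous no-lysis format: HEK293 cell suspension mixed with CellTox Green reagent, seeded, incubated 5 h at 37 C/5% CO2, then dosed by pintool with compound in DMSO.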

The nature of test [10]: qHTS assay to identify small molecule agonists of H2AX - cell viability counter screen (AID 1224847; calls by dose curve; also: top concentration of the series differs between compounds; nearly all actives have a fitted effect of over 30% in size). An outline of the steps:
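CHO-K1 wt, 1000 cells/well, o/n 37C; cpds 15 conc, 3 h 37C, 0.76% DMSO; CellTiter-Glo, 30 min RT, luminescence.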
% is scaled to controls: 0 for no effect and ±100 for the full control effect.

Take `C#Cc1cccc(Nc2ncnc3cc(OCCOC)c(OCCOC)cc23)c1`: the Potency entry in [1], in test [2], in [3] and in test [6] was “inactive” each time. In addition, the Potency in [4] was 6.68 µM (active). The activity change, positive = activation in test [5] was -38.1% [at 42.5 µM].
For `Cc1cc(C(=O)O)ccc1[N+](=O)[O-]`, the Potency result in test [1], in [2], in test [3], in [7], in test [8] and in test [9] was “inactive” each time. Besides, in test [6], the Potency entry is “inactive”.
Turning to `CC(C)(CO)[N+](=O)[O-]`, the Potency entry in test [1], in [2], in [3], in [10], in [9] and in test [6] was “inactive” throughout.
Regarding `CCCCC(CC)CN1C(=O)C2C3C=CC(C3)C2C1=O` (stereo unspecified), the Potency result in [1], in test [2], in test [3], in [7], in test [9] and in test [6] was “inactive” throughout. Besides, in [4], the Potency was 54.5 µM (active). Also, the activity change, positive = activation in [5] was -33.1%.
For the molecule `CNC(=O)CN(CCN(CCN(CC(=O)[O-])CC(=O)NC)CC(=O)[O-])CC(=O)[O-].O.[Gd+3]`, the Potency result in [1], in [2], in [3], in [10], in [9] and in [6] was “inactive” each time.
Regarding `O=S(=O)(Oc1ccc(Cl)cc1)c1ccccc1`, the Potency result in test [1], in test [2], in [3], in test [4], in [7] and in [9] was “inactive” throughout. Besides, the Potency result in test [6] is “inactive”.
As for `Nc1cccc([N+](=O)[O-])c1`, the Potency result in test [1], in test [2], in test [3], in [4], in [7] and in test [8] was “inactive” each time. The Potency result in test [9] and in [6] was “inactive” each time. The activity change, positive = activation in test [5] is -5.85%.
For the molecule `C[N+]1(CC2COC(c3ccccc3)(C3CCCCC3)O2)CCCCC1` (stereo unspecified), the Potency entry in test [1], in test [2], in test [3], in test [4], in test [7] and in [9] was “inactive” in each case. Further, in test [5], the activity change, positive = activation was -8.13% [at 42.5 µM]. The Potency in [6] was 23.9 µM (active).
Regarding `NS(=O)(=O)c1ccc(N2CCCCS2(=O)=O)cc1`, the Potency result in [1], in test [2], in test [3], in test [4], in test [9] and in test [6] was “inactive” in each case. The activity change, positive = activation in test [5] was 5.22% [at 42.5 µM].
For `CN(C)c1ccc(/C=C/c2ccc([N+](=O)[O-])cc2)cc1`, the activity change, negative = cytotoxicity was -6.06% [at 6.97 µM] in test [1] and -7.57% [at 6.97 µM] in [7]. In addition, in test [2], the activation (H2AX phosphorylation) was -1.3% [at 14 µM]. The activation in test [3] is -1.48% [at 7.01 µM]. Further, the activity change, negative = cytotoxic in [8] was -5.7% [at 6.97 µM]; in test [6] it was -1.99% [at 6.97 µM].
On to `CN(Cc1ccc(C(C)(C)C)cc1)Cc1cccc2ccccc12`, for which the Potency entry in test [1], in [2], in [3], in test [7], in test [8] and in test [9] was “inactive” in each case. The Potency result in [6] is “inactive”.
On to `O=C(O)CC(=O)C(=O)O`, for which the Potency result in [1], in test [2], in [3], in [7], in test [8] and in test [9] was “inactive” throughout. The Potency entry in [6] is “inactive”.
Regarding `CCOCC(O)COc1ccc(NC(=O)CC[S+](C)C)cc1` (stereo unspecified), the Potency result in test [1], in test [2], in test [3], in test [7], in test [8] and in test [9] was “inactive” in each case. In addition, in [6], the Potency entry was “inactive”.
In the case of `CC(=O)[O][Al][O]C(C)=O`, the Potency result in [1], in test [2], in test [3], in test [4], in test [7] and in test [9] was “inactive” each time. Besides, the Potency result in test [6] is “inactive”. The activity change, positive = activation in [5] was 1.12%.
Regarding `CCCCOC(=O)CCCCCCCC(=O)OCCCC`, the Potency entry in test [1], in test [2], in test [3], in test [4], in test [8] and in test [9] was “inactive” throughout. For the same molecule, the Potency entry in [6] is “inactive”.
For the molecule `CCCCCCCCCCCc1ccccc1`, the Potency result in test [1], in test [2], in test [3], in test [7], in [8] and in test [9] was “inactive” throughout. In test [6], the Potency result was “inactive”.
For `Cc1cccc(Nc2ccccc2)c1`, the Potency result in test [1], in [2], in test [3], in test [7], in test [8] and in test [6] was “inactive” throughout.
With `Cc1oc2c(NC(=O)c3c(Cl)cccc3Cl)cccc2c1C(C)(C)O`, the Potency entry in test [1], in test [2] and in test [7] was “inactive” in each case. Also, the Potency in test [3] was 17.4 µM (active); in test [4], 30.6 µM (active).
As for `CCCCC1=NC2(CCCC2)C(=O)N1Cc1ccc(-c2ccccc2-c2nn[nH]n2)cc1`, the Potency entry in test [1], in test [2], in test [3], in test [7], in [8] and in test [9] was “inactive” throughout. Moreover, the Potency result in test [6] is “inactive”.
On to `CC(C)OC(=O)C(C)N(C(=O)c1ccccc1)c1ccc(F)c(Cl)c1` (stereo unspecified), for which the Potency result in [1], in test [2], in test [3], in test [8], in test [9] and in [6] was “inactive” throughout. Besides, the Potency in test [4] was 17.2 µM (active). Moreover, the activity change, positive = activation in test [5] was -51.7%.
Turning to `C=C1C(=C/C=C2\CCC[C@]3(C)[C@@H]([C@H](C)/C=C/[C@@H](O)C4CC4)CC[C@@H]23)C[C@@H](O)C[C@@H]1O`, the Potency result in [1], in [2], in [7], in test [9] and in test [6] was “inactive” in each case. Moreover, the Potency in test [4] is 13.3 µM (active); in test [8], 16.9 µM (active).
For the molecule `CCOC(=O)COC(=O)c1cc(Oc2ccc(C(F)(F)F)cc2Cl)ccc1[N+](=O)[O-]`, the Potency entry in test [1], in [2], in test [3], in test [7], in [9] and in test [6] was “inactive” in each case.
Consider `CN(C)c1ccc(C(c2ccccc2)c2ccc(N(C)C)cc2)cc1`, for which the Potency result in test [1], in [2], in test [10], in test [7], in [9] and in [6] was “inactive” in each case. The Potency in test [4] was 34.4 µM (active). Moreover, in test [5], the activity change, positive = activation was -34.5%.
Turning to `CN(C)C(=O)NC1(c2ccccc2)CCN(CC[C@@]2(c3ccc(F)c(F)c3)CN(C(=O)c3ccccc3)CCO2)CC1`, the Potency entry in [1], in test [2], in test [3], in [7], in test [9] and in [6] was “inactive” in each case.
